# ± gives the standard deviation of the averaged measurements. The full ranking holds about 33,000 sequences; the median of “E-score (rank enrichment, -0.5 to 0.5)” is about -0.0028, and the highest 2% start at about 0.23. Shown is part of a subset that was picked to be rich in the highest values.
# Test system: 2Sb-muMax20 (muMax20 with two 1,3-bis(methyl)benzene Cys staples, A13C/A17C and Q88C/A92C, C-terminal Lys)
# Test: PBM 8-mer E-score (E-score (rank enrichment, -0.5 to 0.5)); higher = stronger preferential binding
# Procedure: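 Protein binding microarray (universal PBM chip covering all 10-mers in fixed probe flanks) with chemically synthesized human Max(13-93) bHLH-LZ analogs (not full-length Max) bearing noncanonical residues (hArg, Tha, Aib, Nle at 65) and aromatic Cys staples. Read-out per 8-mer (and its reverse complement): E-score (rank-based enrichment, -0.5 to 0.5) and Z-score of median probe intensity.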
row,Sequence,PBM 8-mer E-score
1,ACGAACTG,-0.134 ± 0.02
2,GTGCACAC,-0.0164 ± 0.1
3,AACCATAA,0.13 ± 0.018
4,CTAATCAA,0.277 ± 0.014
5,CCCATAAG,0.277 ± 0.06
6,ATGCATCA,0.332 ± 0.0056
7,CATGTCGA,-0.00545 ± 0.041
8,CCCCCGGG,-0.43 ± 0.042
9,AAATACAC,0.145 ± 0.033
10,AAAGCAAG,0.167 ± 0.024
11,ACCCCAGC,0.162 ± 0.054
12,GAGGACGA,-0.0985 ± 0.014
13,CAACACGC,0.161 ± 0.065
14,CGACGCAG,-0.238 ± 0.017
15,AATTGATG,0.196 ± 0.013
16,AAAATATA,0.178 ± 0.027
17,GAAATACA,-0.0423 ± 0.015
18,CTCAAGTC,0.0478 ± 0.02
19,CAAACTAA,0.0893 ± 0.026
20,ATCTTGTA,-0.0155 ± 0.031
21,CACTATAA,-0.0514 ± 0.028
22,GACATGTA,0.147 ± 0.021
23,AGCCCACG,0.0705 ± 0.024

row,Sequence,PBM 8-mer E-score
1,ACAATAAT,0.2723 ± 0.0017
2,CCACAACA,0.0344 ± 0.024
3,GAGTCAGA,-0.0579 ± 0.039
4,CAGTGAAG,-0.0862 ± 0.073
5,ACGTGAAC,0.0297 ± 0.012
6,AACATAAC,0.202 ± 0.012
7,GACTTCAA,0.15 ± 0.0026
8,TTAGCAAA,0.1884 ± 0.00076
9,GTCGATTA,-0.0254 ± 0.015
10,AACGTGAC,0.128 ± 0.0036
11,ATTACAGC,0.0657 ± 0.05
12,CTAATCCA,0.0132 ± 0.01
13,AGGGTCTC,-0.0134 ± 0.094
14,AGCACGTG,0.431 ± 0.0076
15,AAGGCACG,0.076 ± 0.023
16,ACGTGCAT,0.199 ± 0.0073
17,GTCGTAAC,0.00633 ± 0.033
18,TTAATGAA,0.115 ± 0.088
19,AGTATATG,0.153 ± 0.051
20,AGGTAGCA,0.107 ± 0.065
21,ACTACTAC,0.0819 ± 0.046
22,ACGTGTTG,0.258 ± 0.013
23,AGCGCAAC,-0.0193 ± 0.035

row,Sequence,PBM 8-mer E-score
1,CCATACCG,0.0521 ± 0.016
2,GATGAATC,0.06 ± 0.071
3,ATATTAGA,0.245 ± 0.0043
4,AGCATTAA,0.245 ± 0.037
5,ATAGGCAA,0.248 ± 0.061
6,ATCGACGC,0.0538 ± 0.027
7,AAGTTAAC,0.233 ± 0.052
8,TACACATA,0.268 ± 0.019
9,AGATAACC,0.0753 ± 0.022
10,AGCTCAAG,-0.0222 ± 0.065
11,GATTAATC,-0.0411 ± 0.03
12,AGTGTTGG,0.043 ± 0.048
13,GAAAGCTC,-0.175 ± 0.051
14,ATCCACCG,-0.1554 ± 0.001
15,CGCATGCA,0.171 ± 0.028
16,AACAAGCT,0.0609 ± 0.024
17,CCTATATC,0.0672 ± 0.019
18,ATCAAGCA,-0.0166 ± 0.023
19,GTAGGGTA,0.266 ± 0.013
20,ACATGCAT,0.363 ± 0.013
21,GGACAGAC,-0.211 ± 0.04
22,AAACACAA,0.153 ± 0.0061
23,ATAACTTG,0.253 ± 0.032

row,Sequence,PBM 8-mer E-score
1,AAATATAC,0.138 ± 0.019
2,ATAATCAA,0.0744 ± 0.015
3,ATCACGCG,0.239 ± 0.026
4,ACAAATTA,0.0394 ± 0.025
5,AAAAATAA,0.0834 ± 0.061
6,ATCCCCAT,0.118 ± 0.011
7,TATAAATA,0.133 ± 0.019
8,CAGACGTA,-0.0519 ± 0.083
9,GTTGTCTA,-0.0541 ± 0.029
10,AGCTAAAA,-0.0318 ± 0.011
11,ATCCCCAA,0.301 ± 0.04
12,CCGATTGA,-0.00849 ± 0.0099
13,CACCCATG,-0.0354 ± 0.1
14,ACCATAAC,0.1 ± 0.012
15,CCCATTGA,0.02 ± 0.063
16,ACTTGGGA,-0.129 ± 0.03
17,CGATGGTA,-0.0858 ± 0.023
18,AGCTTCTG,-0.127 ± 0.071
19,ACCCCGCC,0.318 ± 0.056
20,ATATTATC,0.112 ± 0.0097
21,GTATTACA,0.253 ± 0.024
22,CAATGAGC,-0.0934 ± 0.018
23,ATAGTTAG,0.136 ± 0.038

row,Sequence,PBM 8-mer E-score
1,ACTAAAGT,0.0154 ± 0.055
2,ATTTTCCC,0.17 ± 0.024
3,AGCGAATC,0.0438 ± 0.019
4,ACGTGAGG,0.0924 ± 0.012
5,ATAATAGA,0.087 ± 0.027
6,ATTACGAA,-0.000195 ± 0.03
7,ATGCCATC,0.134 ± 0.0047
8,GGTATTTA,0.118 ± 0.052
9,AATTTGTA,0.0698 ± 0.0044
10,GTGCGAAC,-0.083 ± 0.0049
11,TCCCCGAA,0.0276 ± 0.02
12,TAATATGA,0.168 ± 0.022
13,CACATGCG,0.124 ± 0.051
14,AGTAATAC,-0.0436 ± 0.038
15,ACGTGTAT,0.35 ± 0.016
16,AATAGTTC,0.0849 ± 0.052
17,AGTGCTGC,-0.166 ± 0.021
18,AATAATGG,0.138 ± 0.0076
19,CCCCCAAA,-0.215 ± 0.027
20,CATTAATG,0.18 ± 0.016
21,ACGTGATA,0.244 ± 0.05
22,ATATTAAC,0.22 ± 0.076
23,CAACCCTA,0.019 ± 0.059

row,Sequence,PBM 8-mer E-score
1,ATGGCGCG,0.0718 ± 0.02
2,AGTTATAA,0.141 ± 0.061
3,CATTCGAG,0.0428 ± 0.017
4,GTAGCTAC,0.0481 ± 0.06
5,AACCACGT,0.304 ± 0.0045
6,ACAACCAT,0.266 ± 0.01
7,ACACTGCA,-0.0884 ± 0.039
8,ACCCCAGA,0.156 ± 0.044
9,ACGTTATA,0.105 ± 0.0054
10,ATAATTTA,0.235 ± 0.015
11,CGTAGGAC,-0.224 ± 0.05
12,ACATTATA,0.222 ± 0.013
13,TCGAAGAA,0.0801 ± 0.041
14,GCACGCAA,-0.108 ± 0.043
15,AGACCCCA,0.283 ± 0.011
16,AACACGTG,0.4538 ± 0.0037
17,AGCCACAC,0.111 ± 0.045
18,CGTATACC,-0.123 ± 0.0037
19,TCAGCCGA,-0.258 ± 0.094
20,ACTATGCC,0.101 ± 0.025
21,ATTACACG,0.0209 ± 0.026
22,ATATGGCG,0.123 ± 0.007
23,AGCCCCGG,-0.0543 ± 0.054

row,Sequence,PBM 8-mer E-score
1,GGTGGGCA,0.262 ± 0.0056
2,GCGAGACA,-0.0901 ± 0.089
3,AATTTGGT,0.0829 ± 0.018
4,CGATATAA,0.262 ± 0.066
5,ATCAGCTA,0.00813 ± 0.027
6,ATACTAAA,0.274 ± 0.073
7,ATGGGGTC,0.0475 ± 0.043
8,GCACAACA,0.263 ± 0.066
9,TAACTAGA,0.238 ± 0.031
10,CCCCCACC,-0.264 ± 0.062
11,GATAGATA,-0.0327 ± 0.03
12,AAGGCCGA,-0.0488 ± 0.013
13,ACTAGTAG,0.113 ± 0.013
14,CTGGGGCA,-0.128 ± 0.0081
15,ACAATACT,0.098 ± 0.011
16,ATCATAAG,0.217 ± 0.062
17,CCACGCGA,0.0259 ± 0.0059
18,GTGTACAA,0.216 ± 0.039
19,ACTGGCGA,-0.0221 ± 0.033
